In PubChem BioAssay AID707 (Columbia University Molecular Screening Center, 2007) one finds inhibition data, which are given here for 93 compounds.

In all, about 91,000 compounds went through this assay and about 310 (0.34%) were called active. Rule as the data show it: active = inhibition above about 80%; inactive = the rest. Only a selection was taken, and actives are over-represented in it overall.

The target in the test is Bifunctional epoxide hydrolase 2 (Homo sapiens) (UniProt P34913). Nature of the test: sEH enzyme activity blockers – biochemical, human sEH, primary screen (AID 707). The settings on record: recombinant human sEH enzymatic activity assay; at 2 µM; stronger effect = higher value.
Chain of Bifunctional epoxide hydrolase 2 (Homo sapiens) (P34913 whole entry, looked up): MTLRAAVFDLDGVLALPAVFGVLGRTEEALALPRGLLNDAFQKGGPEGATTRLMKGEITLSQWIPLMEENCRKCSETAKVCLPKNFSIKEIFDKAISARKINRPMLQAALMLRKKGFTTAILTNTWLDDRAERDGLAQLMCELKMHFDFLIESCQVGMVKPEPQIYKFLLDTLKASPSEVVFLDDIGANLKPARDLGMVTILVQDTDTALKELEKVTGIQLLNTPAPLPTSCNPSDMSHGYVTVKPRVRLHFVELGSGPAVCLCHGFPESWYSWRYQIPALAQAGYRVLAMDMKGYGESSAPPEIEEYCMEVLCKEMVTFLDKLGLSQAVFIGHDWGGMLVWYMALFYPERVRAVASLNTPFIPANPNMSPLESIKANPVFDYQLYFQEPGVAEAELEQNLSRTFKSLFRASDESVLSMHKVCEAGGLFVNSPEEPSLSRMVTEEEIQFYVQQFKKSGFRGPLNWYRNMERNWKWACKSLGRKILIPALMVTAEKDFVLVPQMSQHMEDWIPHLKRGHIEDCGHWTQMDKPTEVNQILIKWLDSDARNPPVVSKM
With `O=C(O)c1ccccc1NC(=S)NC(NC(=O)c1ccccc1[N+](=O)[O-])C(Cl)(Cl)Cl` (stereo not drawn), the inhibition – broadly, the change of the read-out against control, counted positive when it falls – was 7.4% (inactive).
Consider `O=C(NNS(=O)(=O)c1ccc(Cl)cc1)C1CCN(Cc2ccccc2)CC1`, for which the inhibition is -4% (inactive).
Next, `COc1ccc(/C=C2\CCCC3C2=NN(C(=O)c2scnc2C)C3c2ccc(OC)cc2)cc1` (stereo not drawn): -10.6% (inactive).
The value for `COc1ccc(C(=O)N2CCc3cc(OC)c(OC)cc3C2c2cccc([N+](=O)[O-])c2)cc1` (stereo not drawn) was 0.6% (inactive); that for `CC(CC(=O)Nc1cc(C(F)(F)F)ccc1Cl)c1ccccc1` (stereo not drawn) was 49.5% (inactive); that for `COc1cc(C(=O)N2CCN(C/C=C/c3ccccc3)CC2)cc(OC)c1C` was -12.7% (inactive).
Next, `CC(Oc1ccc(Cl)cc1Cl)C(=O)/C=C/N(C)C` (stereo not drawn): 15.1% (inactive); `Cc1cc(OC(=O)c2c(Cl)cccc2Cl)nc(C)n1`: -21.2% (inactive); `CO/N=C/c1ccc(N2CCN(C(=O)c3cccc(Cl)c3)CC2)c([N+](=O)[O-])c1`: -9.1% (inactive).
In the case of `Cc1cc(Nc2ccccc2)nc(N)n1`, the inhibition is 3% (inactive).
The value for `CCOC(=O)N1CCN(c2c(NCCCN3CCCC(C)C3)c(=O)c2=O)CC1` (stereo not drawn) was -4.6% (inactive); that for `C=CCn1c(-c2ccc(Cl)cc2)ccc(C#N)c1=O` was -0.8% (inactive); that for `C=CCOc1c2ccc(C(=O)N(CC)c3ccc(OC)cc3)cc2nn1C` was 10.6% (inactive).
The value for `COC(=O)CN(C(=S)Nc1ccc(Cl)cc1)C1CC(=O)N(c2ccc(OC)cc2)C1=O` (stereo not drawn) was 12.2% (inactive).
Next, `O=C(NNC(=O)c1cccnc1)Nc1ccccc1`: -21.5% (inactive).
As for `Cc1nc(Cl)c2oc3ccccc3c2n1`, the inhibition is 0.8% (inactive).
The value for `NC(=O)N1CCCC1C(=O)Nc1ccc(Cl)c(Cl)c1` (stereo not drawn) was 6.3% (inactive); that for `CCOc1ccc(Nc2nc(Cc3nnc(SCC(=O)NC4CCCC4)n3C)cs2)cc1` was 10.9% (inactive); that for `CC(=O)c1cccc(NC(=O)Nc2ccc(C)cc2)c1` was 48.2% (inactive).
Next, `COc1ccc(CCNC(=O)c2ccc3c(c2)NC(=O)C(N2CCOCC2)S3)cc1OC` (stereo not drawn): 100% (active); `CNS(=O)(=O)c1cnccc1N1CCN(c2cccc(C)c2)CC1`: 13.4% (inactive).
The value for `Cc1cccc(NC(=S)Nc2ccc(Br)cc2)c1` was 17.8% (inactive).
Take `N#Cc1ccsc1NC(=O)CN1CCCCC1`: the inhibition was -1.4% (inactive).
Next, `CCOc1cccc(SCc2noc(C(=O)NC(C)C)c2C(=O)O)c1`: -1.8% (inactive); `CCCCNC(=O)CSc1nnc(-c2ccco2)n1C`: -1.7% (inactive).
Next, `O=C1CCN(C(=O)Nc2ccccc2)N1`: 2.7% (inactive); `COc1ccc(C(=S)Nc2ccccc2)cc1`: 4.8% (inactive).
Next, `CCOC(=O)C1=C(CN2CCc3ccccc32)NC(=O)NC1c1cc(C)ccc1C` (stereo not drawn): -4.9% (inactive); `CCCCNC(=O)c1onc(CSc2cccc(OC)c2)c1C(=O)O`: -10.5% (inactive).
Regarding `Cc1ccc(NC(=S)Nc2ncccc2C)c(C)c1`, the inhibition is 6.9% (inactive).
The value for `CN(C(=O)CSc1nc(C2CC2)nc2ccccc12)c1nc(-c2ccccc2)cs1` was 4.4% (inactive); that for `CCc1ccc(/C=N/NC(=O)c2ccc(OC3CCCC3)cc2)s1` was 95.6% (active); that for `CCCC(=O)NC(Nc1ccccc1OC)C(Cl)(Cl)Cl` (stereo not drawn) was 6.5% (inactive).
`O=C(CNC(=O)Cc1ccccc1)NCC(=O)OCC(=O)c1ccccc1Cl`: the inhibition was -0.5% (inactive).
The value for `O=C(c1ccccc1)C(Cn1cncn1)C(Sc1ccccc1)c1ccccc1` (stereo not drawn) was -1.8% (inactive); that for `C/C(=N/NC(=O)c1ccc(NC(=O)c2ccc(F)cc2)cc1)c1ccccc1` was -3.4% (inactive); that for `COC(=O)C(NC(=O)c1ccc(OC)cc1)(Nc1ncc(S(=O)(=O)c2ccc([N+](=O)[O-])cc2)s1)C(F)(F)F` (stereo not drawn) was -1.7% (inactive).
Next, `COc1ccc(/C=C(/NC(=O)c2ccc(C)cc2)c2nc3ccccc3[nH]2)cc1OC`: 1.8% (inactive); `O=C(COc1ccc(Cl)cc1)NCCC1=CCCCC1`: 14.4% (inactive).
With `Cc1cc2c(c(=O)n1C)C(C(C)C)C(C#N)=C(N)O2` (stereo not drawn), the inhibition was -3.6% (inactive).
Turning to `C=CCOC(=O)C1=C(C)NC(C)=C(C(=O)OCC=C)C1c1cccs1`, the inhibition was -5.1% (inactive).
The value for `CCOc1ccc(C(CCc2ccccc2)NC(=O)c2ccc(OC)c(OC)c2)cc1OCC` (stereo not drawn) was -23.6% (inactive).
Next, `COc1cccc(NC(=O)Cc2ccc(C)cc2)c1`: 1.6% (inactive).
Next, `O=Cc1c(N2CCN(c3cccc(Cl)c3)CC2)nc2ccccn2c1=O`: 1.4% (inactive); `Clc1ccc(-c2cc(COc3ccccc3)no2)cc1Cl`: -1.1% (inactive).
In the case of `COc1ccc(NC(=O)Nc2ccc3nsnc3c2)cc1`, the inhibition is 75.6% (inactive).
As for `CONC(=O)c1cc(OCC(F)(F)F)ccc1OCC(F)(F)F`, the inhibition is 6% (inactive).
Next, `c1ccc2c(CSCc3nc4ccccc4[nH]3)cccc2c1`: 10.5% (inactive); `Cc1ccc(-n2nc(N)c3c(=O)oc(N(C)C)nc32)cc1`: 10.2% (inactive).
`Cc1ccc(C)c(NC(=O)C2Cc3ccccc3CN2C(=O)OCc2ccccc2)c1` (stereo not drawn): the inhibition is -5.4% (inactive).
The value for `Cc1ccccc1C(=O)N1CCC(C(=O)Nc2ccc(S(=O)(=O)N(C)C(C)C)cc2)CC1` was 83.8% (active).
The value for `NC(=O)C1(N2CCCCC2)CCN(C(=S)Nc2ccc(Cl)cc2)CC1` was 0.6% (inactive); that for `Cc1occc1C(=O)NNC(=S)NCC(C)C` was -18% (inactive); that for `COC(=O)c1ccccc1OCC(=O)N1CCN(c2ccc(Cl)cc2)CC1` was 46.4% (inactive).
Next, `C/C(=N\NS(=O)(=O)c1cccc([N+](=O)[O-])c1)c1cc2ccccc2o1`: 7.3% (inactive).
On to `Cc1ccc2nc(SCc3nnc(-c4ccccc4[N+](=O)[O-])o3)c(C#N)cc2c1`, for which the inhibition was 0.2% (inactive).
For the compound `CCOc1ccc(NC(=O)Nc2cc(C)on2)cc1`, the inhibition was 2.9% (inactive).
For the compound `COc1ccccc1CSc1nc2ccccc2[nH]1`, the inhibition was -2.6% (inactive).
Next, `N#C/C(=C(/O)Cc1cccc2ccccc12)c1nc2ccccc2s1`: -15.9% (inactive); `O=C(CN1C(=O)NC2(CCCC2)C1=O)Nc1ccc(F)c(F)c1F`: -1.5% (inactive).
Next, `Cc1cccc(NC(=O)Nc2cccc(Oc3c(F)c(F)c(F)c(F)c3F)c2)c1`: 80.6% (active); `Cc1ccc(-n2c(C)cc(/C=C(\C#N)C(=O)NCC3CCCO3)c2C)cc1` (stereo not drawn): 10.8% (inactive).
Next, `CN(C)/C=C(\C#N)C(=O)c1cccnc1Oc1ccc(F)cc1F`: 12.8% (inactive); `CCC(C)n1c(-c2cc(OC)c(OC)c(OC)c2)nc2nc3ccccc3nc21` (stereo not drawn): -0.7% (inactive).
Turning to `O=C(Cc1cccc2ccccc12)Nc1ccc2oc(-c3ccccc3)nc2c1`, the inhibition was 50% (inactive).
The value for `COc1cc(OC)c(/C=N/NC(=O)c2ccc([N+](=O)[O-])cc2)cc1Br` was 35.2% (inactive).
Next, `COc1ccc(C)cc1NC(=O)CCC(=O)Nc1nnc(C(F)(F)F)s1`: 15.2% (inactive); `O=C(CN1C(=O)NC(Cc2ccccc2)(Cc2ccccc2)C1=O)NCC1CCCCC1`: -8.9% (inactive); `Cc1ccc(-c2csc(N(Cc3ccco3)C(=O)c3cccs3)n2)cc1`: -9.9% (inactive).
As to `COC(=O)c1ccc(C(=O)Nc2cc(Cl)ccc2Cl)cc1NC(=O)c1ccccc1C`, the inhibition was -1.7% (inactive).
For the compound `CC(C)CNC(=S)NNC(=O)c1ccccc1OC(F)F`, the inhibition is -9.6% (inactive).
The value for `CS(=O)(=O)N(CC(=O)Nc1ccc(F)cc1F)c1cccc([N+](=O)[O-])c1` was 1.3% (inactive); that for `COc1cccc(/C=N/NC(=O)C(=O)N2CCCC2)c1` was -4.3% (inactive); that for `O=C(CNC(=O)OCc1ccccc1)Oc1cc2oc(=O)cc(-c3ccccc3)c2cc1Cl` was -5.2% (inactive).
Next, `COc1cc(C2C(C(=O)OCCC#N)=C(C)NC3=C2S(=O)(=O)c2ccccc23)cc(OC)c1OC` (stereo not drawn): 8.9% (inactive); `CCC(=O)OCc1c(C(F)(F)F)nn(C)c1Oc1cccc(C(F)(F)F)c1`: 7.8% (inactive); `O=C(NCCSCc1ccccc1)c1ccc(Cl)c(S(=O)(=O)N2CCOCC2)c1`: 78.5% (inactive).
Next, `CCOC(=O)/C(=C\c1ccc([N+](=O)[O-])cc1)C(=O)c1cc(C(C)=O)c(Nc2ccccc2)s1`: 10.3% (inactive); `Nc1nc(Br)c2ccccc2c1-c1ccc(F)cc1`: 4.8% (inactive).
On to `O=C(/C=C/c1cc2c(cc1Br)OCO2)NCc1ccc(Cl)cc1`, for which the inhibition was 85.9% (active).
The value for `Cn1c2ccccc2n2c(=O)c(=O)n(CC(=O)c3ccc(F)cc3)nc12` was -2% (inactive); that for `Cc1cccc(-n2ncc(C#N)c2-n2cccc2)c1` was 0.9% (inactive).
Next, `CC1=NN(C(=O)Cc2ccc(C)cc2)C(O)(c2cccnc2)C1` (stereo not drawn): 3.6% (inactive); `CC1Cc2ccccc2N1CC(=O)Nc1ccc2c(c1)OC(F)(F)O2` (stereo not drawn): 49.2% (inactive).
The value for `Cc1cccc(NC(=O)c2ccc(OCC(=O)NCc3ccccc3)cc2)c1C` was 3.8% (inactive).
`CC(=O)N(C)c1ccc(NC(=O)C(F)(F)F)cc1`: the inhibition is 3.7% (inactive).
For the compound `O=[N+]([O-])c1ccccc1NCc1ccc(Cl)cc1`, the inhibition is -1% (inactive).
Next, `O=C(COC(=O)c1ccccc1NC(=O)c1ccco1)Nc1ccc2c(c1)OC(F)(F)O2`: 28.3% (inactive); `CCOC(=O)c1ccc(NC(=O)CSc2nnc(COc3ccccc3OC)n2C)cc1`: 9.6% (inactive).
Next, `C=CCNc1nc(N)c(C(=C(C#N)C#N)c2ccccc2)s1`: 4.9% (inactive); `Cc1[nH]n(-c2ccccc2)c(=O)c1CCOC(=O)c1ccc(C(F)(F)F)cc1`: 7.1% (inactive).
The value for `CCC(=O)Nc1ccc(C(=O)Nc2cc(C)on2)cc1` was -8.6% (inactive); that for `Cc1onc(-c2c(Cl)cccc2Cl)c1C(=O)c1c[nH]c(C(=O)NC2CC2)c1` was 2% (inactive).
